A selection: hits, their analogues and other compounds. The true share with any hit is near 2.8%.
HTRA1 inh: inhibitors of human serine peptidase HTRA1. Q92743. recombinant HTRA1, FP-rhodamine activity-based probe, fluorescence polarization. inhibition, % at 5.96 µM. 340,000 tested, 0.5% active. AID 504803; in the data active = inhibition above about 36%
pPAFAH FP inh: pPAFAH (human) enzyme inhibition. Q13093. recombinant pPAFAH, FP-rhodamine probe fluorescence polarization. inhibition, % at 3.39 µM. 330,000 tested, 1.5% active;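 active = inhibition above the mean inhibition across the screen plus 3 SD, cut at about 25% in these data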;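 note: inhibitors block binding of the rhodamine activity-based probe so polarization drops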
Target sequence (Q13093 whole entry, looked up): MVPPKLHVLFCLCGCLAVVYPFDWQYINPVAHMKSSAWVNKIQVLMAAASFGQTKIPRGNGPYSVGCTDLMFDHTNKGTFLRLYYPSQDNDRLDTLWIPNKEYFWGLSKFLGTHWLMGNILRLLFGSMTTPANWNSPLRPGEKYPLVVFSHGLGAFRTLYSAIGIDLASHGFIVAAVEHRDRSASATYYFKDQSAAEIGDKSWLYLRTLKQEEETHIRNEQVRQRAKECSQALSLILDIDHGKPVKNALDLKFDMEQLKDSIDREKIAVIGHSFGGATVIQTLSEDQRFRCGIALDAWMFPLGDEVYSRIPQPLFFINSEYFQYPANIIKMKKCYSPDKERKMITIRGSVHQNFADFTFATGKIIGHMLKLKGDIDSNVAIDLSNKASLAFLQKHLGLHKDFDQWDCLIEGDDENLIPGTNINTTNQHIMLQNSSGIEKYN
PAFAH1B3 inh: blocks human PAF acetylhydrolase 1B catalytic subunit 3 | recombinant PAFAH1B3, FP-rhodamine probe, fluorescence polarization | inhibition, % at 3.39 µM | 340,000 tested, 0.28% active | AID 492972;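 active = inhibition above the screen-wide average of all tested compounds plus 3 SD, cut at about 25% in these data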
PAFAH1B2 FP inh: inhibitors of human PAFAH1B2; P68402; 340,000 tested, 1.2% active; recombinant PAFAH1B2, FP-rhodamine activity probe, fluorescence polarization; inhibition, % at 3.39 µM;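 active = inhibition above the mean of all tested compounds plus 3 SD, cut at about 24% in these data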
DAGLB inhibitor: blocks human DAGLB lipase activity | HEK293T DAGLB membrane lysate, EnzChek fluorogenic substrate | inhibition, % at 5.17 µM | 340,000 tested, 0.059% active | AID 504411; in the data active = inhibition above about 34%
PAFAH2 inh: inhibitors of human PAFAH2; Q99487; recombinant PAFAH2, FP-rhodamine activity probe, fluorescence polarization; inhibition, % at 3.39 µM; 340,000 tested, 0.99% active;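 active = inhibition above the mean over all tested compounds plus 3 SD, cut at about 30% in these data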;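 note: inhibitors block probe labeling of enzyme so polarization drops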
pPAFAH FP conf: pPAFAH (human) inhibition, confirmed; shares compounds with pPAFAH FP inh; recombinant pPAFAH, FP-Rh probe fluorescence polarization; inhibition, % at 3.39 µM; 2,300 tested, 72% active; AID 463230;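 active = mean inhibition of the triplicate above the hit cutoff set for the earlier primary screen, cut at about 25% in these data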
Hits are given with their value; – = inactive; · = not tested or not shown.

SMILES | HTRA1 inh | pPAFAH FP inh | PAFAH1B3 inh | PAFAH1B2 FP inh | DAGLB inhibitor | PAFAH2 inh | pPAFAH FP conf
CC(C)(C)c1ccc(Oc2cccc(C3CC(=O)C(C4NCCc5ccccc54)C(=O)C3n3cncn3)c2)cc1 (stereo not given) | – | 41 | – | – | – | – | –
Cc1ccc(C)c(NC(=O)CN(C)C(=O)c2ccc3c(=O)n4c(nc3c2)CCC4)c1 | – | – | – | – | – | – | ·
Cc1nn(C)cc1-c1csc(N)n1 | – | – | – | – | – | – | ·
COC(=O)c1[nH]c2cc(OC)ccc2c1NC(=O)CCN1CCCCC1 | – | 39 | – | – | – | – | –
COc1cccc(NC(=O)Nc2cccnc2)c1 | – | – | – | – | – | – | ·
CCSc1ccc2c(c1)N(CCCN1CCN(C)CC1)c1ccccc1S2 | – | 37 | – | – | – | – | 42
CCc1ccc(CNC(=O)CCn2ccc3cc(S(=O)(=O)N4CCCC4)ccc32)cc1 | – | – | – | – | – | – | ·
COc1cccc(-c2cccc(NC(=O)C3CCN(C4CCOCC4)CC3)c2)c1 | – | – | – | – | – | – | ·
O=C(CCCN1C(=O)/C(=C/c2ccco2)SC1=S)Nc1ccccc1C(=O)O | – | 65 | – | – | – | – | –
O=C(O)c1ccc(N/N=C/c2ccc(-c3ccc(Cl)cc3Cl)o2)cc1 | – | 51 | – | – | – | – | 47
COc1ccc(C(=O)NC2CCSc3ccccc32)cc1S(=O)(=O)N1CCOCC1 (stereo not given) | – | – | – | – | – | – | ·
Oc1ccc(-c2c(-c3ccsc3)sc3ccccc23)cc1 | – | 29 | – | – | – | – | ·
Cc1ccnc(NC(=O)c2ccc(OCC3CCCO3)cc2)c1 (stereo not given) | – | – | – | – | – | – | ·
Cc1ccc(C)c(SCC(=O)NC(=O)NCc2ccccc2)c1 | – | – | – | – | – | – | ·
CCCn1c(N)c(C(=O)CSc2ncnc3sccc23)c(=O)n(C)c1=O | – | · | – | – | – | – | ·
CCOC(=O)C1CCN(Cc2ccc(OCc3ccccc3)c(OC)c2)CC1 | – | 72 | – | – | – | – | –
Nc1ccc2c(c1)-c1ccccc1S(=O)(=O)N2 | – | 65 | – | – | – | – | –
CCOCCCNC(=O)c1ccc(N2CC3CC(C2)c2cccc(=O)n2C3)c(NC(=O)Nc2cccc(OC)c2)c1 (stereo not given) | – | 66 | – | – | – | – | 66
COc1ccc(CNC(=O)C(c2ccco2)N(C(=O)CNS(=O)(=O)c2ccccc2)c2ccccc2C)cc1 (stereo not given) | – | 47 | – | – | – | – | 51
CCCOc1ccc(C(CC(=O)O)NC(=O)Cc2ccccc2)cc1 (stereo not given) | – | – | – | – | – | – | ·
CC(=O)Nc1sc(N)nc1-c1ccccc1 | – | – | – | – | – | – | ·
CNc1ccccc(-c2ccc3cc4c(cc3n2)OCO4)c1=O | – | 84 | – | – | – | – | –
CCN(C(=O)c1ccc(S(=O)(=O)N2CCOCC2)cc1)C1CCS(=O)(=O)C1 (stereo not given) | – | · | – | – | – | – | ·
CCOC(=O)c1c(C)[nH]c(C(=O)OCC(=O)Nc2sccc2C(N)=O)c1C | – | – | – | – | – | – | ·
O=C(CN1C(=O)/C(=C\c2ccco2)SC1=S)Nc1ccc(O)cc1C(=O)O | – | 42 | – | – | – | – | –
SMILES | HTRA1 inh | pPAFAH FP inh | PAFAH1B3 inh | PAFAH1B2 FP inh | DAGLB inhibitor | PAFAH2 inh | pPAFAH FP conf
COCCCNC(=O)/C=C/c1ccc(Cl)cc1Cl | – | – | – | – | – | – | ·
COc1ccc2oc(=O)c(/C(C)=N/Nc3nc(-c4cc(C)ccc4C)cs3)cc2c1 | – | – | – | – | – | – | ·
Cc1ccc(C)c(OCCC(=O)OCC(=O)Nc2ccc(N3CCOCC3)cc2)c1 | – | – | – | – | – | – | ·
O=C(COC(=O)c1ccc(Cl)nc1)NCc1ccc(F)cc1 | – | – | – | – | – | – | ·
COc1ccc(OC)c(CN2CCCC(C(=O)c3ccccc3SC)C2)c1 (stereo not given) | – | 58 | – | – | – | – | –
O=C1NCCOC(=O)[C@H](Cc2ccc(F)cc2)C/C=C\C[C@@H]1CC(=O)N(CCO)Cc1ccccc1 | – | – | – | – | – | – | ·
CCN(CC)c1ccc(/C=N/NC(=O)c2cccc(S(=O)(=O)Nc3ccccc3OC)c2)c(O)c1 | 36 | 48 | – | – | – | – | 65

Compound activity from PubChem.
